# Pin1 inh = qHTS Assay to Find Inhibitors of Pin1 | Peptidyl-prolyl cis-trans isomerase NIMA-interacting 1 (Homo sapiens), Q13526 | Pin1 FP peptide displacement, HiFluor488, 10 min | Potency, µM (highest dose often 115 µM), without a hit: top-dose activity, negative = inhibition, usual class: inhibitors | hit rate 0.009% among 390,000; active = well fitted inhibition curve with a large enough effect in the polarisation, with a control signal flat, not every such curve was filed as active; inconclusive = small, poorly fitted or top-dose-only effect, or effect the other way, or a change in a side signal; inactive = no such curve, though single readings can be large or run the other way; the % refers to the polarisation; also: % is scaled to controls: 0 for no effect and ±100 for the full control effect
# Target sequence (Q13526 whole entry, looked up): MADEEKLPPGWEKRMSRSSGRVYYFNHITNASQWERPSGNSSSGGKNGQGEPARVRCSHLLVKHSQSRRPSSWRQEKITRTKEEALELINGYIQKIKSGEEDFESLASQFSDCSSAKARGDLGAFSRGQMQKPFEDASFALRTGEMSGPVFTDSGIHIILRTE
# Nrf2 inh = Nrf2 qHTS screen for inhibitors. A549 ARE-Fluc reporter, luciferase luminescence, 18-24 h. Potency, µM (series often up to 46 µM), for inactives: at the top dose activity change, negative = inhibition, usual class: inhibitors. hit rate 2.1% among 360,000. AID 504444, 2011; also: % is scaled to controls: 0 for no effect and ±100 for the full control effect; nearly all actives have a fitted effect of over 60% in size
#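 In this cell-based qHTS, ARE-driven firefly luciferase in A549 cells reports Nrf2 activity; the luminescent signal after BugLite lysis is the measured value, with a prior CellTiter-Fluor read for cell health.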
# Nrf2 activator = qHTS of Nrf2 Activators. AREc32 ARE-luciferase reporter (MCF7-derived line), luminescence, 24 h. Potency, µM (titrated, usually from 46.1 µM), for the others: at the top dose activation, usual class: activators. hit rate 0.31% among 410,000. AID 624171, 2012; also: % of control where 0% means no effect; nearly all actives have a fitted effect of over 65% in size
#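 Steps: seed AREc32_Fluc cells (1000/well, 5% FBS OPTI-MEM); incubate overnight at 37 deg C; add 23 nL compound; incubate 24 hr; add Steady-Glo; hold 30 min RT; read luminescence.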
# A549 viability = Nrf2 qHTS screen for inhibitors: counterscreen for cytotoxicity; Potency, µM (top dose mostly 46 µM), inactives show at the highest dose activity change, negative = cytotoxicity, actives largely listed as inhibitors; hit rate 0.16% among 390,000; A549 ARE-Fluc cells, CellTiter-Fluor viability, 18-24 h; also: % is scaled to controls: 0 for no effect and ±100 for the full control effect
#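 A549 ARE_Fluc cells in 5% FBS OPTI-MEM were exposed to compounds in concentration-response for 18-24 h at 37 deg C. Viability was read by CellTiter-Fluor fluorescence (Ex 405/Em 525) after 30 min, before the luciferase read.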
# * = called active by the depositor; ? = inconclusive; nt = no result shown; ! = not confirmed by another sample; [ ] = dose if it differs, or a comment. An excerpt weighted towards active compounds, which were near 2.2% of everything screened. Unless noted, calls follow the shape of the dose curve; as a rule, active = well fitted curve in the direction sought with a large enough effect; inconclusive = small, poorly fitted or top-dose-only effect, or another doubt; inactive = no such curve, though single readings can be large; an effect the other way counts as inactive or inconclusive. Potency is read from the fitted curve at half-maximal effect.
SMILES,Pin1 inh,Nrf2 inh,Nrf2 activator,A549 viability
O=C(Nc1ccc(F)cc1)c1nsc(Cl)c1Cl,2%,?,?,-3%
Cc1ccc(NC(=O)c2ccc(Cl)c(S(=O)(=O)N3CCCCCC3)c2)nc1,0%,23µM*,0%,?
Cc1ccccc1N(CC(=O)N/N=C/c1ccc(F)cc1)C(=O)c1ccccc1,8%,-1%,0%,-7%
CC1CCCCC12NC(=O)N(CC(=O)N1CCN(Cc3ccc(C#N)cc3)CC1)C2=O (stereo not given),-3%,5.8µM*,0%,0%
COc1ccc(OC)c(CCNC(=O)c2cnn(-c3ccc(C)cc3C)c2C2CCN(C(=O)OC(C)(C)C)CC2)c1,3%,18µM*,0%,-29%
Cc1cc(Nc2ccccc2F)n2nc(-c3ccccc3)nc2n1,0%,15%,1%,4%
CC(C)(C)c1ccc(C(=O)NCCCNC(=O)c2cccnc2)cc1,45%,8.2µM*,-1%,-3%
S=c1[nH]nc(Cc2cccs2)n1-c1cccc2ccccc12,0%,7%,0%,1%
CCOc1ccc(CNC(=O)C2CCN(S(=O)(=O)c3ccc4c(ccn4C)c3)CC2)cc1,1%,nt,4%,-1%
Cc1cccc(-c2ccc3ncnc(NCc4cccs4)c3c2)c1,10%,21µM*,-1%,-3%
O=S(=O)(c1ccc2c(c1)OCCO2)N1CCN(S(=O)(=O)c2ccc3nc(Cl)c(Cl)nc3c2)CC1,0%,-16%,nt,-5%
COc1cc(CNCCSc2nnnn2C)cc(Br)c1OCc1ccccc1F,-1%,-8%,-1%,1%
COCCCNC(=O)Cc1c(C)c2cc3c(cc2oc1=O)OC(C)(C)CC3,1%,-24%,0%,-6%
C=CCNS(=O)(=O)c1nc(C)c(Cl)c(C)c1C#N,2%,-7%,11µM*,-8%
Cc1cccc(-n2c(-c3ccco3)nc3c(cnn3-c3ccccc3C)c2=O)c1,-4%,21µM*,2%,-6%
O=S(=O)(c1cccc(C(F)(F)F)c1)N1CCN(c2nc(-c3cccs3)nc3cc(Cl)ccc23)CC1,-2%,16%,nt,0%
COc1cc2c(cc1O)CC[C@@H]1[C@@H]2CC[C@]2(C)[C@@H](O)CC[C@@H]12,1%,9.2µM*,0%,-12%
Oc1ccc2ccccc2c1/C=N/Nc1nnc(-c2ncc[nH]2)c2ccccc12,?,5.2µM*,-1%,nt
CCn1nc(C)cc1C(=O)Sc1ccc(Cl)cc1Cl,-2%,6%,1%,14%
CCN(Cc1ccccc1)S(=O)(=O)c1cc(C(=O)Nc2cc(Cl)cc(Cl)c2)ccc1F,0%,nt,0%,?
COc1cc(OC)c(NC(=O)c2c3c(nc4ccccc24)C(=O)N(C2CCCCC2)C3)cc1Cl,1%,13µM*,-1%,-8%
CCC(C)Sc1ccc(-c2nc3cnccn3c2NC2CCCCC2)cc1 (stereo not given),6%,23µM*,-1%,-29%
COc1ccc(C2Nc3ccccc3C(=O)N2Cc2ccccc2C)cc1COc1ccc(NC(C)=O)cc1 (stereo not given),8%,?,nt,-9%
Clc1ccc(CNc2ncnc3[nH]ncc23)c(Cl)c1,1%,23µM*,0%,-14%
c1coc(-c2ccnc(-n3cccc3)n2)c1,-3%,?,?,2%
SMILES,Pin1 inh,Nrf2 inh,Nrf2 activator,A549 viability
Cn1nnnc1Sc1ncnc2scc(-c3cccc(Cl)c3)c12,-9%,23µM*,nt,-18%
COc1cc(NC(=O)CN2C(=O)NC(c3ccccc3)(c3ccccc3)C2=O)c(C)cc1[N+](=O)[O-],7%,29µM*,6%,-17%
Cc1c(C(=O)N(C)c2cccc(C(F)(F)F)c2)sc2nc3n(c(=O)c12)CCCCC3,?,23%,4%,?
COc1ccccc1N1CCN(S(=O)(=O)c2ccc3nc(-c4ccccc4)[nH]c3c2)CC1,7%,23µM*,3%,-12%
CN(C)c1ccc(-c2cc[nH]c(=O)c2N)cc1,-1%,15%,nt,-10%
Cc1cc(C(=O)COc2cccnc2[N+](=O)[O-])c(C)n1Cc1cccs1,9%,?,0%,-3%
COc1ccc(-c2nc3ccc(NC(C)=O)cc3c(=O)n2Cc2cccc(Cl)c2)cc1COc1ccc(NC(C)=O)cc1,?,?,nt,-11%
Cc1nc(C)c(-c2ccc(SCC(=O)Nc3ccc(Cl)c(Cl)c3)nn2)s1,6%,nt,1%,-10%
